Assay results reported in publication PMC4552634, “A New Set of Chemical Starting Points with Plasmodium falciparum Transmission-Blocking Potential for Antimalarial Drug Discovery” (PLoS ONE, 2015).
Where two headings read alike, the source gives them in different places. Out of some 13,000 compounds screened, about 3,200 (25%) showed an effect of 50% or more. The list shows a part of the results.

Tested on: P. falciparum stage V gametocytes
Parameters: BacTiter-Glo ATP luminescence viability of purified stage V gametocytes in 384-well plates, per cent inhibition versus DMSO
Settings: 48 h, 5 µM, inhibitor

| Compound | % Inhibition | % Inhibition (% Inhibition) |
| --- | --- | --- |
| CCCNCc1ccc(-c2ccc(CN(CCOC)C(=O)COc3ccccc3Cl)cc2)nc1 [TCMDC-141541] | 51.3% | – |
| CCOc1cccc(C(=O)Nc2nonc2-c2ccc(OC)c(OC)c2)c1 [TCMDC-125179] | 47.83% | – |
| S=C(NCCc1ccc(Cl)cc1)NC1CCC(CN2CCC(c3c[nH]c4ccccc34)CC2)CC1 (stereo not drawn) [TCMDC-140201] | – | 56.68% |
| O=C(/C=C/c1ccc(C(F)(F)F)cc1)NCCCCCN1CCCN(C(=O)Nc2ccc(F)c(Cl)c2)CC1 [TCMDC-136107] | 77.99% | – |
| COc1cc(C(=O)NC2CCN(Cc3ccccc3)CC2)ccc1-c1nc2cc(Cl)c(C)cc2[nH]1 [TCMDC-140028] | -62.59% | – |
| CS(=O)(=O)Cc1ccc(Nc2ncc(Cl)c(Nc3cccnc3C(N)=O)n2)cc1 [TCMDC-134165] | -4.656% | – |
| S=C(NCCc1ccc(Cl)cc1)NC1CCC(CN2CCC(c3c[nH]c4ccccc34)CC2)CC1 (stereo not drawn) [TCMDC-140183] | – | 98.47% |
| COc1ccccc1CCNc1nc(C)cc(N[C@@H](CC(C)C)C(=O)NCc2cccs2)n1 [TCMDC-134806] | 64.45% | – |
| CC(=O)c1cc(N2CCCC2)ccc1N [TCMDC-125017] | -63.54% | – |
| CCN(CC)CCCCOc1ccc2c(c1)C(=O)c1cc(OCCCCN(CC)CC)ccc1-2 [TCMDC-124163] | 88.71% | – |
| CCCCCN1CCCCC(NS(=O)(=O)c2ccc(C(=O)Nc3ccc(C(F)(F)F)cc3)cc2)C1 (stereo not drawn) [TCMDC-133681] | -39.58% | – |
| CCc1ccccc1NC(=O)CN1CCN(c2ncnc3scc(-c4ccc(F)cc4)c23)CC1 [TCMDC-125248] | -17.47% | – |
| COc1cc(OC)cc(-c2nc3c(C#N)c(OCCN(C)C)ccc3[nH]2)c1 [TCMDC-133764] | 10.97% | – |
| N#Cc1ccc2c(c1)CCN(CCC1CCC(Nc3ncnc4ccccc34)CC1)C2 (stereo not drawn) [TCMDC-139358] | -22.56% | – |
| COc1c(C2CCN(CCCCNC(=O)c3ccc(-c4ccc(C#N)cc4)nc3)CC2)ccc2c1CCCC2 [TCMDC-134688] | -0.6168% | – |
| CN(CCN1CCC(c2c[nH]c3ccccc23)CC1)C(=O)OCCCCCNC(=O)/C=C/c1ccc(Cl)c(Cl)c1 [TCMDC-139374] | -36.9% | – |
| COc1ccccc1N1CCN(Cc2c(O)ccc3cc(Br)ccc23)CC1 [TCMDC-123565] | 17.32% | – |
| CC(C)C1C(=O)N(S(C)(=O)=O)C2CCN(C(=O)c3ccc(CN4CCCCC4)c([N+](=O)[O-])c3)C12 (stereo not drawn) [TCMDC-138195] | 96.13% | – |
| Cc1cc2c(cc1Cl)N(C(=O)Nc1cc(F)cc(-c3cncnc3)c1)CC2 [TCMDC-139052] | -4.717% | – |
| O=C(NC1CC1)C1CCN(Cc2cc3ccccc3n2Cc2ccc(Cl)cc2)CC1 [TCMDC-125065] | 41.24% | – |
| Cc1cc(N2CCCN(C)CC2)nc(Nc2ccc(Cl)cc2)n1 [TCMDC-137009] | 14.59% | – |
| N#Cc1cccc(NC(=O)Nc2ccc(-c3cccc(-c4nc5ccc(F)cc5[nH]4)c3)cc2)c1 [TCMDC-133199] | 24.35% | – |
| COc1cc(F)c2nccc([C@@H](O)CN3CCC(NC(=O)OCc4ccccc4)C(F)C3)c2c1 (stereo partly drawn) [TCMDC-141734] | -30.04% | – |

| Compound | % Inhibition | % Inhibition (% Inhibition) |
| --- | --- | --- |
| CCOc1ccc(Br)cc1/C=C/C(=O)Nc1ccc2c(c1)CCCN(C)C2 [TCMDC-134049] | 5.79% | – |
| CNCCNCc1ccc(-c2cccc(-c3nc4ccc(C(F)(F)F)cc4[nH]3)c2)cc1 [TCMDC-132826] | 78.68% | – |
| COc1cc(F)c2ncc(Cl)c([C@@H](O)CN3CCC(NCc4cc5c(cn4)OCCO5)CC3)c2c1 [TCMDC-135475] | 41.87% | – |
| O=C(N[C@H]1CCN(CCc2ccc(O[C@H]3CCNC3)c(F)c2)C1)c1ccc(Cl)c(Cl)c1 [TCMDC-141067] | 56.15% | – |
| CCOc1c(C)cc(C(F)(F)F)cc1CNCCCNc1cc(=O)c2ccccc2[nH]1 [TCMDC-141046] | -34.36% | – |
| O=C(NCCN1Cc2ccccc2C1=O)c1ccc(Oc2ccc(C(=O)NCCN3Cc4ccccc4C3=O)cc2)cc1 [TCMDC-125669] | 22.87% | – |
| CO/C(=C\C=C\c1cc2cc(Cl)c(Cl)cc2[nH]1)C(=O)NCCCN1CCCC[C@@H]1C [TCMDC-139059] | 70.67% | – |
| CC(=O)Nc1ccc([N+](=O)[O-])c2c(Br)cccc12 [TCMDC-125386] | -53.09% | – |
| Cc1[nH]c(C)c(-c2ccc(S(=O)(=O)c3ccc(Cl)cc3)cc2)c(=O)c1Br [TCMDC-137414] | 77.4% | – |
| CC1CCc2sc(-c3nnc(SC(C)C(=O)N4CCCC4)o3)cc2C1 (stereo not drawn) [TCMDC-124867] | 8.673% | – |
| CCC[C@@H]([C@@H](CC1CCC(C)CC1)C(=O)N[C@@H](CO)C(=O)Nc1nccs1)N(O)C=O (stereo partly drawn) [TCMDC-138150] | 0.01446% | – |
| Cc1cc(C(=O)CSc2nc3ccccc3n2-c2ccccc2)c(C)n1C1CCS(=O)(=O)C1 (stereo not drawn) [TCMDC-124855] | -17.36% | – |
| CN1CCCC1CCNCc1ccc(-c2ccc(CNCCc3ccccc3)cn2)cc1 (stereo not drawn) [TCMDC-141617] | 85.17% | – |
| O=C(CSc1cccc[n+]1[O-])c1ccc(Cc2ncc(C(F)(F)F)cc2Cl)s1 [TCMDC-125823] | 10.92% | – |
| COc1ccc2nccc([C@@H](O)CN3CCC(NCc4ccc5c(c4)NC(=O)CS5)CC3)c2n1 [TCMDC-141173] | 12.99% | – |
| Cc1c2ccncc2c(C)c2c1[nH]c1ccccc12 [TCMDC-125546] | -37.29% | – |
| COc1cccc(CNC[C@@H](O)[C@H](Cc2ccccc2)NC(=O)c2cc(OC(C)C)cc(N3CCCCS3(=O)=O)c2)c1 [TCMDC-134522] | -6.565% | – |
| COC(=O)c1ccc(N2CCN(CCCCNC(=O)c3ccc(NC(=O)c4ccc(Cl)cc4)cc3)CC2)c(OC)c1 [TCMDC-138526] | 7.636% | – |
| CS(=O)(=O)Nc1ccc2[nH]cc(C3CC4CCC(C3)N4CC3CCC(NC(=O)/C=C/c4ccc(Cl)c(Cl)c4)CC3)c2c1 (stereo not drawn) [TCMDC-139807] | 14.27% | – |
| CCC(Cc1cnc2nc(N)nc(N)c2n1)c1ccc(C(=O)O)cc1 (stereo not drawn) [TCMDC-137331] | 24.52% | – |
| NC(N)=Nc1nc(-c2cccc(NC(=O)C(F)(F)F)c2)cs1 [TCMDC-137441] | -3.219% | – |
| CN1CCCc2cc(NC(=O)C=Cc3ccc(-c4ccc(F)cc4F)o3)ccc2C1 [TCMDC-134051] | 105.5% | – |
